Laboratory results taken from PubChem BioAssay (Tox21).
Inconclusive results are not listed. The source made the active and inactive calls. Unless noted, the call rests on the fitted dose curve; in most records, active means well fitted curve in the direction sought with a large enough effect in the repeat runs; inconclusive means weak or mixed curves; inactive means no such curve, though single readings can be large; an effect the other way counts as inactive or inconclusive.

Key:
[1] = qHTS assay to identify small molecule agonists of the vitamin D receptor (VDR) signaling pathway - cell viability counter screen (AID 743224); further: series mostly up to about 63 µM; on the % scale 0 is the no-effect control and ±100 the full control effect; nearly all actives have a fitted effect of over 50% in size
How it was run: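 VDR-bla cell line, quantitative HTS format; 16 h compound incubation (37C, 5% CO2); ATP-based CellTiter-Glo luminescence measured in the reporter assay wells.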

[2] = qHTS assay to identify small molecule agonists of the NFkB signaling pathway (AID 1159509; active means well fitted curve in the direction sought with a large enough effect in the signal ratio in the repeat runs, not every such curve was filed as active; the % refers to the signal ratio; further: series mostly up to about 61 µM; on the % scale 0 is the no-effect control and ±100 the full control effect)
How it was run: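 ME-180 NFkB-bla, 2,000 cells/well, overnight plating; cpd pinned in DMSO, 5 h 37 C; B/G FRET substrate 1.5 h RT; ex 405, em 460/530 nm.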

[3] = qHTS assay to identify small molecule agonists of the NFkB signaling pathway - cell viability counter screen (AID 1159515; calls by dose curve; further: series mostly up to about 61 µM; on the % scale 0 is the no-effect control and ±100 the full control effect; nearly all actives have a fitted effect of over 55% in size)
How it was run: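 Viability in NFkB-bla ME-180 cells was measured by CellTiter-Glo luminescence, 30 min room temperature, in wells already treated 5 hr with compounds and read for reporter FRET.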

[4] = qHTS assay to identify small molecule agonists of the endoplasmic reticulum stress response signaling pathway (AID 1159516; active means well fitted activation curve with a large enough effect in the signal ratio in the repeat runs, not every such curve was filed as active; the % refers to the signal ratio; further: on the % scale 0 is the no-effect control and ±100 the full control effect)
How it was run: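 ER stress element reporter (bla) in HeLa. 1,500 cells/well, overnight attachment; 5 hr compound; 2 hr RT substrate; dual-emission fluorescence.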

[5] = qHTS assay to identify small molecule agonists of the endoplasmic reticulum stress response signaling pathway - cell viability counter screen (AID 1159517; calls by dose curve;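 further: HeLa cells carrying an ER stress response element beta-lactamase reporter; series mostly up to about 61 µM; on the % scale 0 is the no-effect control and ±100 the full control effect; nearly all actives have a fitted effect of over 50% in size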)
How it was run: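 CellTiter-Glo was added to wells already read for beta-lactamase FRET, and luminescence was recorded 30 min later. Cells: ESRE-bla HeLa, 1,500 per well, compound exposure 5 hr at 37 C.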

[6] = qHTS assay to identify small molecule antagonists of the retinoid-related orphan receptor gamma (ROR-gamma) signaling pathway - cell viability counter screen (AID 1159520); further: on the % scale 0 is the no-effect control and ±100 the full control effect; nearly all actives have a fitted effect of over 50% in size
How it was run: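 Tet-on ROR gamma CHO cells (1,000/well) were plated 4 hr, given compounds in DMSO for 2 hr at 37 C, then induced with 1 uM final doxycycline for 16 hr. Viability was read as ATP by CellTiter-Glo luminescence after 30 min.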

[7] = target: Nuclear receptor ROR-gamma (Homo sapiens) (UniProt P51449); assay: qHTS assay to identify small molecule antagonists of the retinoid-related orphan receptor gamma (ROR-gamma) signaling pathway (AID 1159521;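 further: CHO cells with doxycycline inducible ROR-gamma driving an RORE luciferase reporter; top concentration of the series differs between compounds; on the % scale 0 is the no-effect control and ±100 the full control effect; nearly all actives have a fitted effect of over 50% in size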)
How it was run: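 Tet-on ROR-gamma CHO cells with ROR response element-luciferase reporter; compounds added 2 hr before 1 uM doxycycline induction, then 16 hr at 37 C. Antagonism scored as decreased ONE-Glo luminescence.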

[8] = qHTS assay to identify small molecule agonists of the AP-1 signaling pathway - cell viability counter screen (AID 1159525; calls by dose curve; further: nearly all actives have a fitted effect of over 55% in size)
How it was run: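 ME-180 AP-1-bla, 2500 cells/well, Opti-MEM + 0.5% dialyzed FBS; overnight 37 °C; cpd 15-pt titration, 5 h 37 °C; CellTiter-Glo 30 min RT; luminescence read; normalised to TOAB and DMSO controls.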

[9] = qHTS assay to identify small molecule agonists of the AP-1 signaling pathway (AID 1159526; calls by dose curve; further: on the % scale 0 is the no-effect control and ±100 the full control effect)
[10] = target: Retinoic acid receptor RXR-alpha (Homo sapiens) (UniProt P19793); assay: qHTS assay to identify small molecule agonists of the RXR signaling pathway (AID 1159527; calls by dose curve; further: on the % scale 0 is the no-effect control and ±100 the full control effect; nearly all actives have a fitted effect of over 35% in size)
How it was run: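 GeneBLAzer RXR-alpha-UAS-bla HEK 293T cells in 2% charcoal-stripped FBS medium were exposed to compounds for 16 hr at 37 C in agonist mode. Beta-lactamase reporter read as 460/530 nm FRET ratio after 2 hr substrate loading.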

[11] = qHTS assay to identify small molecule agonists of the RXR signaling pathway - cell viability counter screen (AID 1159529)
How it was run: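 RXR-alpha-UAS-bla HEK 293T cells in medium with 2% charcoal-stripped FBS were pre-incubated 5 hr, then compound-treated 16 hr at 37 C. Viability was read by CellTiter-Glo luminescence in the same wells as the beta-lactamase assay, with tetraoctyl ammonium bromide as positive control.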

[12] = qHTS assay to identify small molecule antagonists of the retinoid acid receptor (RAR) signaling pathway - cell viability counter screen (AID 1159551); further: on the % scale 0 is the no-effect control and ±100 the full control effect; nearly all actives have a fitted effect of over 35% in size
How it was run: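 Following overnight attachment, C3RL4 reporter cells received DMSO-dissolved compounds and then retinol (1 uM final). Six hours later at 37 C, ATP content was measured by CellTiter-Glo luminescence.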

[13] = qHTS assay to identify small molecule antagonists of the retinoic acid receptor (RAR) signaling pathway (AID 1159552)
How it was run: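 Retinol signaling pathway inhibitors screened in C3RL4 RARE-luciferase reporter cells seeded overnight at 37 C, then compounds added with 1 uM (final) retinol as pathway substrate. After 6 hr at 37 C, luciferase luminescence read after 30 min at room temperature.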

[14] = qHTS assay to identify small molecule agonists of the retinoic acid receptor (RAR) signaling pathway (AID 1159553); further: on the % scale 0 is the no-effect control and ±100 the full control effect
How it was run: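 Cell line C3RL4, RARE luciferase reporter. Treatment: compounds in DMSO, 6 hr, 37 C, 5% CO2, after overnight plating. Detection: luminescence, 30 min RT after reagent.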

[15] = qHTS assay to identify small molecule antagonists of the vitamin D receptor (VDR) signaling pathway - cell viability counter screen (AID 743225)
How it was run: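 VDR-UAS-bla HEK 293T cells were plated and incubated 4 h at 37C, then dosed with compound plus 3 nM (final) 1-alpha,25-dihydroxyvitamin D3 for 16 h. After the 2 h beta-lactamase read, viability in the same wells was read as CellTiter-Glo luminescence after 30 min at room temperature.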

[16] = qHTS assay to identify small molecule antagonists of the estrogen related receptor (ERR) signaling pathway - cell viability counter screen (AID 1224818)
How it was run: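 Here, ERR cells are plated at 2,000 cells per well, allowed 6 h to attach, and treated with compounds in DMSO for 17.5 h at 37 C. CellTiter-Fluor is then added and fluorescence read after 30 min.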

[17] = qHTS assay to identify small molecule antagonists of the estrogen related receptor (ERR) signaling pathway (AID 1224819)
How it was run: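 LOPAC library screened for antagonism as reduced One-Glo luminescence in ERR reporter cells (2,000/well). Compounds were added after 6 h pre-incubation and left 18 h at 37C; reading followed a 30 min room-temperature reagent step.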

[18] = qHTS assay to identify small molecule agonists of the estrogen related receptor (ERR) signaling pathway (AID 1224820); further: on the % scale 0 is the no-effect control and ±100 the full control effect
How it was run: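 Cells: ERR line from NTP, 2,000/well. Pre-incubation 6 h, 37 C/5% CO2. Compound (DMSO) pin transfer, 18 h 37 C. One-Glo, 30 min RT, luminescence.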

[19] = system: estrogen-related receptor alpha (ERRalpha) with PGC-1alpha coactivator, human; assay: qHTS assay to identify small molecule antagonists of the estrogen related receptor signaling pathway with the pleiotropic PPARgamma coactivator (PGC) (AID 1224821; calls by dose curve)
How it was run: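 Luminescent read-out (One-Glo, 30 min at room temperature) following 18 h treatment of PGC/ERR cells at 37 C with compounds delivered in DMSO. Cells had settled 6 h at 37 C/5% CO2 before dosing.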

[20] = qHTS assay to identify small molecule antagonists of the estrogen related receptor signaling pathway with the pleiotropic PPARgamma coactivator (PGC) cell viability counter screen (AID 1224822)
How it was run: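 qHTS format, DMSO compound stocks pin-transferred onto PGC/ERR cells 6 h after plating; 17.5 h exposure at 37 C, then CellTiter-Fluor fluorescence.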

Retinoic acid receptor RXR-alpha (Homo sapiens), sequence (P19793 whole entry, looked up): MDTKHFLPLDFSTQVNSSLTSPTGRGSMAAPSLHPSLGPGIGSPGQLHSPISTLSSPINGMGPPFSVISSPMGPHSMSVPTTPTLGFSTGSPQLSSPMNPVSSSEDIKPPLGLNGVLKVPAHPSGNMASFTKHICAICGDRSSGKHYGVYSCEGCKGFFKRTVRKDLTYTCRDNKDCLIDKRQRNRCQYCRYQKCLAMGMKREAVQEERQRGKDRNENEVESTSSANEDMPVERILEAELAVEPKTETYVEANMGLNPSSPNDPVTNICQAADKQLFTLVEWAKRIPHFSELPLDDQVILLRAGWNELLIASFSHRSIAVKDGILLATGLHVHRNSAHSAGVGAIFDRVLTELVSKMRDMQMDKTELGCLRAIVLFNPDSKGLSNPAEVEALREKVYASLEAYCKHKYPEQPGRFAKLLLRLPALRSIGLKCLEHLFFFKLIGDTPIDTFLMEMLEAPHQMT

O=c1n(CCO)c(=O)n(CCO)c(=O)n1CCO
inactive: Potency [1] | outcome [2] | outcome [3] | outcome [4] | outcome [5] | outcome [6] | Potency [7] | Potency [8] | outcome [9] | Potency [10] | Potency [11] | outcome [12] | Potency [13] | Potency [14]

COc1ccc2c(c1)c(CC(=O)OCC(=O)O)c(C)n2C(=O)c1ccc(Cl)cc1
inactive: Potency [1] | outcome [2] | outcome [3] | outcome [4] | outcome [5] | outcome [6] | Potency [7] | Potency [8] | outcome [9] | Potency [10] | Potency [11] | outcome [12] | Potency [13] | Potency [14]

O=C(O)CN(CCOCCOCCN(CC(=O)O)CC(=O)O)CC(=O)O
inactive: activity change, negative = cytotoxicity [1] 7.18% [at 0.55 µM] | viability change, negative = cytotoxic [15] 0.79% [at 0.628 µM] | activation [2] -0.0067% [at 0.628 µM] | activity, negative = cytotoxic [3] 7.66% [at 0.628 µM] | activation [4] 0.191% [at 0.628 µM] | activity change, negative = cytotoxicity [5] 11.3% [at 0.628 µM] | activity, negative = cytotoxicity [6] 0.0573% [at 0.349 µM] | activity change, negative = inhibition [7] 4.15% [at 0.35 µM] | viability change, negative = cytotoxic [8] -1.21% [at 0.29 µM] | activation [9] -6.2% [at 0.29 µM] | activation [10] 10% [at 0.29 µM] | activity change, negative = cytotoxicity [11] -0.722% [at 0.29 µM] | activity change, negative = cytotoxicity [12] 0.187% [at 0.349 µM] | activity, negative = inhibition [13] 12.3% [at 0.349 µM] | activation [14] 2.01% [at 0.756 µM] | outcome [16] | outcome [17] | outcome [18] | outcome [19] | outcome [20]

CC[N+](C)(C)c1cccc(O)c1
inactive: Potency [1] | Potency [15] | outcome [2] | outcome [3] | outcome [4] | outcome [5] | outcome [6] | Potency [7] | Potency [8] | outcome [9] | Potency [10] | Potency [11] | outcome [12] | Potency [13] | Potency [14] | outcome [16] | outcome [20]

N=C(N)c1ccc(OCCCOc2ccc(C(=N)N)cc2)cc1
inactive: Potency [1] | Potency [15] | outcome [2] | outcome [3] | outcome [4] | outcome [5] | outcome [6] | Potency [7] | Potency [8] | outcome [9] | Potency [10] | Potency [11] | outcome [12] | Potency [13] | Potency [14]

Cn1c(N)c(N=O)c(=O)n(C)c1=O
inactive: Potency [1] | Potency [15] | outcome [2] | outcome [3] | outcome [4] | outcome [5] | outcome [6] | Potency [7] | Potency [8] | outcome [9] | Potency [10] | Potency [11] | outcome [12] | Potency [13] | Potency [14]

CN(C)CCCSc1ccccc1NC(=O)/C=C/c1ccccc1
inactive: Potency [1] | Potency [15] | outcome [2] | outcome [3] | outcome [4] | outcome [5] | outcome [6] | Potency [7] | Potency [8] | outcome [9] | Potency [10] | Potency [11] | outcome [12] | Potency [13] | Potency [14]

CC(C)(C)NCCNC(C)(C)C
inactive: Potency [1] | Potency [15] | outcome [2] | outcome [3] | outcome [4] | outcome [5] | outcome [6] | Potency [7] | Potency [8] | outcome [9] | Potency [10] | Potency [11] | outcome [12] | Potency [13] | Potency [14]

CCCCCCCCCCCCCC=O
inactive: activity change, negative = cytotoxicity [1] -0.0946% [at 5.95 µM] | viability change, negative = cytotoxic [15] 5.28% [at 6.95 µM] | activation [2] -1.29% [at 6.95 µM] | activity, negative = cytotoxic [3] 2.89% [at 6.95 µM] | activation [4] -3.51% [at 6.95 µM] | activity change, negative = cytotoxicity [5] 0.611% [at 6.95 µM] | activity, negative = cytotoxicity [6] 2.5% [at 8.39 µM] | activity change, negative = inhibition [7] 5.08% [at 8.39 µM] | viability change, negative = cytotoxic [8] -4.58% [at 6.97 µM] | activation [9] -1.06% [at 6.97 µM] | activation [10] 0.369% [at 6.98 µM] | activity change, negative = cytotoxicity [11] 1.55% [at 6.97 µM] | activity change, negative = cytotoxicity [12] 4.56% [at 8.39 µM] | activity, negative = inhibition [13] -4.55% [at 8.39 µM] | activation [14] 1.59% [at 8.36 µM]

CCCCC(CC)COC(=O)c1ccccc1O (stereo not given)
inactive: Potency [1] | Potency [15] | outcome [2] | outcome [3] | outcome [4] | outcome [5] | outcome [6] | Potency [7] | Potency [8] | outcome [9] | Potency [10] | Potency [11] | outcome [12] | Potency [13] | Potency [14]

CC(=O)N(CC(O)CO)c1c(I)c(C(=O)NCCO)c(I)c(C(=O)NCC(O)CO)c1I (stereo not given)
inactive: Potency [1] | Potency [15] | outcome [2] | outcome [3] | outcome [4] | outcome [5] | outcome [6] | Potency [7] | Potency [8] | outcome [9] | Potency [10] | Potency [11] | outcome [12] | Potency [13] | Potency [14]

CC(C)CNCC(C)C
inactive: Potency [1] | Potency [15] | outcome [2] | outcome [3] | outcome [4] | outcome [5] | outcome [6] | Potency [7] | Potency [8] | outcome [9] | Potency [10] | Potency [11] | outcome [12] | Potency [13] | Potency [14]

FC(F)OC(Cl)C(F)(F)F (stereo not given)
inactive: Potency [1] | Potency [15] | outcome [2] | outcome [3] | outcome [4] | outcome [5] | outcome [6] | Potency [7] | Potency [8] | outcome [9] | Potency [10] | Potency [11] | outcome [12] | Potency [13] | Potency [14]

CN1CCCC1
inactive: Potency [1] | Potency [15] | outcome [2] | outcome [3] | outcome [4] | outcome [5] | outcome [6] | Potency [7] | Potency [8] | outcome [9] | Potency [10] | Potency [11] | outcome [12] | Potency [13] | Potency [14]

O=[N+]([O-])c1ccc(F)cc1F
inactive: Potency [1] | Potency [15] | outcome [2] | outcome [3] | outcome [4] | outcome [5] | outcome [6] | Potency [7] | Potency [8] | outcome [9] | Potency [10] | Potency [11] | outcome [12] | Potency [13] | Potency [14]

CC(C)(C)c1nnc(NS(=O)(=O)c2ccccc2)s1
inactive: Potency [1] | Potency [15] | outcome [2] | outcome [3] | outcome [4] | outcome [5] | outcome [6] | Potency [7] | Potency [8] | outcome [9] | Potency [10] | Potency [11] | outcome [12] | Potency [13] | Potency [14]
